Assay outcomes deposited in PubChem by National Center for Advancing Translational Sciences (NCATS).
TDP1 cell noCPT – qHTS for Inhibitors of human tyrosyl-DNA phosphodiesterase 1 (TDP1): qHTS in cells in absence of CPT; DT40 Tdp1-/- hTDP1 cells, no CPT, ATP luminescence, 48 h; Potency, µM (doses to about 46.2 µM), inactives show at the highest dose activity change, negative = growth inhibition, usual class: inhibitors; AID 686978, 2013; actives 15% (n = 420,000); further: potency means the concentration at half of the fitted maximal effect; nearly all actives have a fitted effect of over 55% in size
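Growth of hTDP1-complemented DT40 Tdp1-knockout cells is measured by ATP luminescence after at least 48 hr compound exposure at 37 °C, with DMSO substituting for the 20 nM CPT used in the parallel screen.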
DT40 TDP1 CPT – DT40-hTDP1 cell growth loss with CPT; chicken DT40 Tdp1-/-;hTDP1 cells + 20 nM CPT, ATP luminescence, 48 h; actives 12% (n = 420,000); Potency, µM (highest dose often 46.2 µM), for inactives: at the highest dose activity change, negative = growth inhibition, actives largely listed as inhibitors; AID 686979; further: potency means the concentration at half of the fitted maximal effect; nearly all actives have a fitted effect of over 55% in size
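Chicken DT40 Tdp1-/- cells complemented with human TDP1, 400 cells/well, exposed to compounds plus 20 nM camptothecin for at least 48 h at 37 C; viability read as ATP content by CellTiter-Glo luminescence.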
VP16 counter – Gal4-VP16 reporter inhibition counter-screen; Drosophila S2 Gal4-VP16 UAS-luciferase, luminescence, 20 h; Potency, µM (doses to about 53.6 µM), for inactives: at the top dose activity, negative = inhibition, usual class: inhibitors; actives 3.5% (n = 310,000);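 further: Gal4-VP16 expression switched on by copper sulfate through the metallothionein promoter; potency means the concentration at half of the fitted maximal effect; nearly all actives have a fitted effect of over 50% in size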
IL-1B inflam inh – inhibitors of inflammasome signaling (IL-1 beta secretion). THP-1 LPS/ATP IL-1B secretion, AlphaLISA, 16 h; stronger effect = lower value. activity change, % at 57.5 µM. actives 4.7% (n = 360,000). AID 743279; in the data active means activity change below about -50%; inconclusive means mostly about -30% to -49%
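THP-1 cells pretreated 1 hr with compounds (up to 57.5 uM final), then stimulated with LPS (250 ng/mL final) plus ATP (1.25 mM final); secreted IL-1B measured by AlphaLISA after 16 hr, decreased signal indicating inhibition.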
LDHA block – LDHA (human) enzyme inhibition; P00338; purified LDHA, NADH/diaphorase-resazurin fluorescence; stronger effect = lower value; activity change, % (values are at about 110 or 230 µM); actives 0.15% (n = 480,000); AID 1347041; in the data active means activity change below about -30%; inconclusive means mostly about -25% to -30%;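 further: plate controls were DMSO wells for no effect and wells without enzyme for full effect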
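Human LDH5 (2 nM) was incubated with 0.06 mM NADH and 0.2 mM pyruvate for 5 min at room temperature in Tris pH 7.4. Remaining NADH was coupled through diaphorase/resazurin, and resorufin fluorescence was read at 0 and 20 min.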
RORgamma inh – ROR gamma (mouse) transcription inhibition. Drosophila S2 Gal4-RORgamma UAS-luciferase reporter, 20 h. Potency, µM (doses to about 53.6 µM), for the others: at the highest dose activity change, negative = inhibition, hits mostly inhibitors. actives 5.4% (n = 310,000); further: potency means the concentration at half of the fitted maximal effect; nearly all actives have a fitted effect of over 60% in size
Target sequence (P51450 whole entry, looked up, the tested form may be a part): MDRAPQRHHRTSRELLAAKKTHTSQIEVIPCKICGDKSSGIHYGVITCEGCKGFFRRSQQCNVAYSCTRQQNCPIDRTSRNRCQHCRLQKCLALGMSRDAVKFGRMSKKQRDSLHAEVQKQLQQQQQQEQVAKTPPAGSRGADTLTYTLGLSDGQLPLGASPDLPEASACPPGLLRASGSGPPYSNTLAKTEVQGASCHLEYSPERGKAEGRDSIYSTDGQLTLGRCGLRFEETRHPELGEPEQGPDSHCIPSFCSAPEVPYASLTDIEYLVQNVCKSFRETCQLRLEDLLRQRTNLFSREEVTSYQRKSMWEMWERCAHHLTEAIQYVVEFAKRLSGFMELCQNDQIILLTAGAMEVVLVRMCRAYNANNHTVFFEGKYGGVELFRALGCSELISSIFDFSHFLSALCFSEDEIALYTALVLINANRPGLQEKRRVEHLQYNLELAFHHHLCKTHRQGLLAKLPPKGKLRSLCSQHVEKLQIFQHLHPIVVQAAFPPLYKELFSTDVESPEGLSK
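ROR gamma transcriptional activity was tracked as Gal4-UAS luciferase output in stably transfected Drosophila Schneider cells, with compound added 1 hr before 700 uM copper sulfate induction and a 20 hr ambient-temperature incubation.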
* marks the source's active call; other numbers are inactive results; [ ] = another dose, or the depositor's remark. This is a sample that favours compounds with a hit; in the whole collection about 18% have one here. Unless noted, the call rests on the fitted dose curve; in most records, active means well fitted curve in the direction sought with a large enough effect; inconclusive means small, poorly fitted or top-dose-only effect, or another doubt; inactive means no such curve, though single readings can be large; an effect the other way counts as inactive or inconclusive. Unless noted, on the % scale 0 is the no-effect control and ±100 the full control effect.

Screening CCc1cccc(C)c1-n1nnnc1C1(Nc2ccc3c(c2)OCCO3)CCCC1 returned LDHA block -11.
CCc1nc2c(OCCC3CCCCC3)cccn2c1N(C=O)Cc1ccc(OC)cc1 was read as TDP1 cell noCPT inconclusive, DT40 TDP1 CPT inconclusive, IL-1B inflam inh -22 and LDHA block 5.
Screening CCOc1ccc2oc(C(=O)N3CCN(CC(=O)Nc4ccc(C)cc4)CC3)c(C)c2c1 returned LDHA block 8.
`O=S(=O)(/N=C(/Sc1ccccc1)c1ccccc1)c1ccc(Cl)cc1` gave TDP1 cell noCPT 16µM*, DT40 TDP1 CPT inconclusive and LDHA block -2.
`O=C(NC1CCN(Cc2ccccc2)CC1)c1cn(-c2ccccc2)nc1-c1cccnc1` gave TDP1 cell noCPT -25%, DT40 TDP1 CPT -29%, IL-1B inflam inh -91* and LDHA block -5.
Screening O=C(Nc1ccc2ccccc2c1)C1CCCCC1 returned LDHA block 11.
For COc1cccc(Cc2nc3ccccc3nc2SCC(=O)N2CCN(c3ccccc3)CC2)c1 the results were TDP1 cell noCPT 23µM*, DT40 TDP1 CPT inconclusive and LDHA block -14.
For COc1ccc(S(=O)(=O)Nc2cc3c(cc2SC2CCCCC2)n(C)c(=O)n3C)cc1 the results were LDHA block 0.
`CCOc1ccc(N(CC)S(=O)(=O)N2CCCC(C(=O)Nc3cc(Cl)ccc3C)C2)cc1` (configuration not stated) gave TDP1 cell noCPT 16µM*, DT40 TDP1 CPT 21µM* and LDHA block 0.
C[C@@H]1C[C@H]2[C@@H]3C[C@H](F)C4=CC(=O)C(Cl)=C[C@]4(C)[C@@]3(F)[C@@H](O)C[C@]2(C)[C@@]1(O)C(=O)CO was read as TDP1 cell noCPT 17µM*, DT40 TDP1 CPT inconclusive, VP16 counter 0% and RORgamma inh 37%.
For CN(CC(=O)Nc1cccc(F)c1)C(=O)CCc1ncc(-c2ccc(Cl)cc2)o1 the results were LDHA block 8.
CSCCC(NS(=O)(=O)c1ccc2c(c1)oc(=O)n2C)C(=O)N1CCN(c2ccc(C(C)=O)cc2)CC1 (configuration not stated) was read as TDP1 cell noCPT -23%, DT40 TDP1 CPT -20% and LDHA block 3.
`Cc1ccc(S(=O)(=O)Nc2nc3ccccc3nc2N2CCCCC2)cc1` gave LDHA block -6.
`Cc1cc(C(=O)CSc2nnc(COc3ccccc3Cl)n2C)c(C)n1Cc1cccs1` gave LDHA block 5.
CCN(CC)c1nc2c(c(=O)n(C)c(=O)n2C)n1CC was read as LDHA block -3.
`O=C(CCCc1nc2ccccc2s1)N1CCCC1c1ccc(F)cc1` (configuration not stated) gave LDHA block 1.
For Cc1cccc[n+]1C1C(c2ccccc2)C(C#N)=C(C(=C=[N-])C#N)NC1(O)C1CC1 (configuration not stated) the results were TDP1 cell noCPT inconclusive, DT40 TDP1 CPT 23µM*, VP16 counter -3%, IL-1B inflam inh -16, LDHA block -6 and RORgamma inh -3%.
For COc1cccc(CC(=O)NC(c2ccccc2)c2ccccc2)c1 the results were LDHA block -2.
For COc1ccc(-c2nc(C#N)c(NCc3ccco3)o2)cc1 the results were TDP1 cell noCPT 16µM*, DT40 TDP1 CPT inconclusive, VP16 counter -4%, IL-1B inflam inh -27, LDHA block -3 and RORgamma inh 22%.
